Measurements published in PubChem BioAssay AID1573 (National Center for Advancing Translational Sciences (NCATS), 2009).
Records with an inconclusive call do not appear. The source made the active and inactive calls. Calls come from the whole dose curve; as a rule, active = well fitted inhibition curve with a large enough effect; inconclusive = small, poorly fitted or top-dose-only effect; inactive = no such curve, though single readings can be large or run the other way.

These molecules were tested against Thyroid hormone receptor beta (Homo sapiens) (UniProt P10828) (assay: Concentration Response Confirmation Assay for Inhibitors of the Interaction of Thyroid Hormone Receptor and Steroid Receptor Coregulator 2). Conditions: TRb LBD + Texas Red SRC2 peptide, fluorescence polarization, 5 h; series mostly up to 92.2 µM.
Chain of Thyroid hormone receptor beta (Homo sapiens) (P10828 whole entry, looked up, the tested form may be a part): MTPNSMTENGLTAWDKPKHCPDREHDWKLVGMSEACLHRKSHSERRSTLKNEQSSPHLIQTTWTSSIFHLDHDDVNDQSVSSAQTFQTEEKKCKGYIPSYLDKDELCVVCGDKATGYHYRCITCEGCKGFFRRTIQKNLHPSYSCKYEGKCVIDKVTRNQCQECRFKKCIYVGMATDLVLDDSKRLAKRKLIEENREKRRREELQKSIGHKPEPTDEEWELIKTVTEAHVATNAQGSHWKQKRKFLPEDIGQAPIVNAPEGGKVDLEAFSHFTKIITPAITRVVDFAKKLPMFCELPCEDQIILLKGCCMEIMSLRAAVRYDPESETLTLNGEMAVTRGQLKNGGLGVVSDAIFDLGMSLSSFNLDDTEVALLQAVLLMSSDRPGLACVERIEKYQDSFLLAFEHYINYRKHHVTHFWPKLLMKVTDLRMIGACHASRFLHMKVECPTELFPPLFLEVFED
Excerpt: NIH Molecular Libraries Probe Production Network [MLPCN] NIH Chemical Genomics Center [NCGC] MLPCN Grant: DK058080 Assay Provider: R. Kip Guy, St. Jude Children's Research Hospital NCGC Assay Overview: Thyroid receptor (TR) regulates many homeostatic processes including basal metabolism, cardiovascular function, body weight, and lipid trafficking. TR modulators are potential therapeutics for obesity and hyperlipidemias but current thyroid analogs have undesirable side effects, particularly cardiac stimulation. To identify inhibitors that specifically prevent the interaction of TR with the steroid receptor coregulator 2 (SRC2), a fluorescence polarization assay was screened. This assay detects interaction of the ligand-binding domain of human TRb with a Texas Red labeled SRC2 peptide, corresponding to a 20 amino acid region of the nuclear receptor interaction domain (Arnold et al., 2006). Small molecule inhibitors that block the interaction of TR and SRC2 are detected by a decrease in fluorescence polarization. This assay is a confirmation assay for AID 1469. Arnold, L. A.; Estebanez-Perpina, E.; Togashi, M.; Shelat, A.; Ocasio, C. A.; McReynolds, A. C.; Nguyen, P.; Baxter, J. D.; Fletterick, R. J.; Webb, P.; Guy, R. K. A high-throughput screening method to identify small molecule inhibitors of thyroid hormone receptor coactivator binding. Sci STKE 2006, p 13.
NCGC Assay Protocol Summary: For screening, 5 uL/well 0.6 uM TRb and 20 nM SRC2 Texas Red in protein buffer (20mM Tris hydrochloride, 100mM NaCl, 10% glycerol, 1mM EDTA, 0.01% NP-40, 1mM DTT, 1uM T3 and 5% DMSO) was dispensed into black solid 1536-well plates (Grenier) using a solenoid-based dispenser. Following transfer of 23 nL compound or DMSO vehicle by a pin tool, the plates were centrifuged 15 s at 1000 RPM and incubated 5 hr at ambient temperature. The plates were read by an Envision (Perkin Elmer) to detect fluorescence polarization of SRC2 Texas Red (555 nm excitation and 632 nm emission). Data were normalized to unbound (all components except TRb) and bound SRC2 Texas Red controls. In this assay, we provide % activity data for each concentration as well as potencies for the active compounds. Keywords: NIH Roadmap, MLPCN, MLI, MLSMR, qHTS, NCGC, qHTS, thyroid hormone receptor, steroid receptor coactivator, fluorescence polarization
With `Cn1cc[nH]c1=S` the Potency was “inactive”. `COn1c2c(c3c4nonc4ccc31)CCCC2` was tested, and the Potency was 35.5 µM (active). `CC(NC(=O)Nc1ccc(O)cc1)(C(F)(F)F)C(F)(F)F` was tested, and the Potency was “inactive”. In the case of `O=C(NNc1cc(N2CCOCC2)nc(N2CCOCC2)n1)c1ccc([N+](=O)[O-])cc1`, the Potency is reported as 20 µM (active). With `Cc1nc2ccccc2n2c(O)c(CC(=O)O)cc12` the Potency was 35.5 µM (active). `CCCCOc1ccc(C(=O)CCN2CCOCC2)cc1` was tested, and the Potency was 5.01 µM (active). For `CN1N=C(C(C)(C)C)CC1=O`, the Potency was “inactive”. `O=C(NNc1cc(N2CCOCC2)nc(N2CCOCC2)n1)c1ccc(Cl)c(Cl)c1` was tested, and the Potency was 31.6 µM (active). For `O=c1[nH]c(Nc2ccccc2)cc2ccccc12`, the Potency was 35.5 µM (active). `Cc1nnc(SCC(=O)Nc2ccc(N(C)C)cc2)[nH]c1=O` was tested, and the Potency was “inactive”. With `CCCCCCN=CC1=C(O)CC(C)(C)CC1=O` the Potency was “inactive”. For `O=C(O)/C=C/C(=O)Nc1ccc(SC(F)(F)C(F)(F)C(F)(F)F)cc1`, the Potency was 7.94 µM (active). In the case of `Cc1ccc(OC(=S)Nc2ccc(O)cc2)cc1`, the Potency is reported as “inactive”. `C=CC(=O)OCCOc1ccccc1` was tested, and the Potency was 112 µM (active). For `CC1=NN(Cc2ccccc2)C(=O)C1`, the Potency was “inactive”. For `O=C1CCCC(O)=C1N=Nc1cccc(S(=O)(=O)N2CCOCC2)c1`, the Potency was “inactive”. In the case of `Cn1c(NNC(=O)c2c(F)cccc2F)cc(=O)n(C)c1=O`, the Potency is reported as “inactive”. For `CS(=O)(=O)c1ccc(C(=O)OCC(=O)NC(=O)C2CCCCC2)cc1[N+](=O)[O-]`, the Potency was 10 µM (active). With `CCCc1cc(=O)[nH]c(=S)[nH]1` the Potency was “inactive”. `Cc1cc2ccccc2n1CCNC(=O)C(C)Oc1ccccc1` (stereo not given) was tested, and the Potency was “inactive”. For `Cn1c(=O)[nH]c2nnc(-c3ccc(Cl)c(Cl)c3)nc2c1=O`, the Potency was “inactive”. With `C=CCNC(=O)/C(C#N)=C\c1cc(Cl)c(OCC)c(OC)c1` the Potency was 35.5 µM (active). For `Cc1cccc(Cn2c(C(=O)OC(C)C)cc3c2ccn3C)c1`, the Potency was “inactive”. For `Oc1ccc2ccccc2c1/C=N/c1nccs1`, the Potency was 31.6 µM (active). `C=CCNC(=O)/C(C#N)=C/c1c(C)nn(-c2ccc(Cl)cc2)c1Cl` was tested, and the Potency was 17.8 µM (active). For `Oc1ccc2ccccc2c1/C=N/c1nc2c(s1)CCCC2`, the Potency was 28.2 µM (active). In the case of `O=C(Nc1nc2ccc(Cl)cc2s1)c1ccc(N2CCCCC2)c([N+](=O)[O-])c1`, the Potency is reported as “inactive”. `Cc1cccc(S(=O)(=O)c2cn(Cc3ccccc3)c3cc(N4CCC(C)CC4)c(F)cc3c2=O)c1` was tested, and the Potency was “inactive”. With `CN1CCc2ccc3c4c2[C@]1(C)Cc1cccc(c1-4)OCO3` the Potency was 89.1 µM (active). With `O=C(O)C1C2C=CC(O2)C1C(=O)Nc1ccc(S(=O)(=O)N2CCc3ccccc32)cc1` (stereo not given) the Potency was 39.8 µM (active). `COc1cc(C(c2c(C)[nH][nH]c2=O)c2c(C)[nH][nH]c2=O)ccc1OC(=O)c1cccc(C)c1` was tested, and the Potency was 31.6 µM (active). `COc1cc(/C=C(\C#N)C(=O)NCC2CCCO2)ccc1OCCC(C)C` (stereo not given) was tested, and the Potency was 35.5 µM (active). In the case of `CCCCOc1ccc(C(=O)CCN2CCCCC2)cc1`, the Potency is reported as 5.01 µM (active). In the case of `Oc1ccc2ccccc2c1C=NC12CN3CCN(CN(C3)C1)C2`, the Potency is reported as 28.2 µM (active). In the case of `Cc1cc(N=Cc2c(O)ccc3ccccc23)no1`, the Potency is reported as 28.2 µM (active). With `Cc1ccccc1Nc1cc2ccccc2c(=O)[nH]1` the Potency was 15.8 µM (active). With `CN(CCO)c1nc(N)c2c(N)nc3c(c2c1C#N)CC(=O)N3C1CCCC1` the Potency was “inactive”. `Nc1cc(-c2ccccc2)c[nH]c1=O` was tested, and the Potency was “inactive”. For `COc1ccc(-c2nc(CS(=O)CC(=O)NCc3ccccn3)c(C)o2)cc1` (stereo not given), the Potency was 35.5 µM (active). In the case of `O=c1cc(C23CC4CC(CC(C4)C2)C3)[nH][nH]1`, the Potency is reported as “inactive”.
